According to article PMC11006913:

How the values were obtained:
Experiment in all cases: PBM; 200 nM protein, PBS
Conditions in all cases: dsDNA, one strand shown
PRRX1 [1] = target: PRRX1 (Homo sapiens, UniProt P54821 80-166, F113S)
PRRX1 [2] = target: PRRX1 (Homo sapiens, UniProt P54821 80-166)
HOXD13 [3] = target: HOXD13 (Homo sapiens, UniProt P35453 263-343, T313R)
HOXD13 [4] = target: HOXD13 (Homo sapiens, UniProt P35453 263-343)
HOXD13 [5] = target: HOXD13 (Homo sapiens, UniProt P35453 263-343, T313A)
PAX4 = target: T1, PAX4 (Homo sapiens, UniProt O43316 9-242, F177V)
T1 sequence: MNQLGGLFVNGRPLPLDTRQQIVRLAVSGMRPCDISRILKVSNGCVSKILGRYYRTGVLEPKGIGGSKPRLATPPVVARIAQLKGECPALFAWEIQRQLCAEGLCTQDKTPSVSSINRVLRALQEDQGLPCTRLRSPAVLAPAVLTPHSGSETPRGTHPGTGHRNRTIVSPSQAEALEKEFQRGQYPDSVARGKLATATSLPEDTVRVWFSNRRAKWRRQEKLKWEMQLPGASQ

ALX3 [6] = target: ALX3 (Homo sapiens, UniProt O95076 139-225)
ALX3 [7] = target: ALX3 (Homo sapiens, UniProt O95076 139-225, L168Q)
ALX3 [8] = target: ALX3 (Homo sapiens, UniProt O95076 139-225, L168V)
HOXC10 [9] = target: HOXC10 (Homo sapiens, UniProt Q9NYD6 254-340)
HOXC10 [10] = target: HOXC10 (Homo sapiens, UniProt Q9NYD6 254-340, K271E)
NKX3-2 [11] = target: NKX3-2 (Homo sapiens, UniProt P78367 192-278, P234S)
NKX3-2 [12] = target: NKX3-2 (Homo sapiens, UniProt P78367 192-278)
HOXC9 [13] = target: HOXC9 (Homo sapiens, UniProt P31274 178-260, R193K)
HOXC9 [14] = target: HOXC9 (Homo sapiens, UniProt P31274 178-260, K195R)
HOXC9 [15] = target: HOXC9 (Homo sapiens, UniProt P31274 178-260)
Chain of HOXC9 (Homo sapiens, UniProt P31274 178-260) (P31274 178-260): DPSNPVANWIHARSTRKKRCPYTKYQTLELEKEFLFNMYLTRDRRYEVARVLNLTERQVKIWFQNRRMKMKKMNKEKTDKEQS

Chain of HOXC10 (Homo sapiens, UniProt Q9NYD6 254-340, K271E) (Q9NYD6 254-340 K271E): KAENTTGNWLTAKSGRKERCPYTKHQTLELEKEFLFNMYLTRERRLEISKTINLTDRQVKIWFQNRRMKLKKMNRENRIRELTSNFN
Chain of HOXD13 (Homo sapiens, UniProt P35453 263-343) (P35453 263-343): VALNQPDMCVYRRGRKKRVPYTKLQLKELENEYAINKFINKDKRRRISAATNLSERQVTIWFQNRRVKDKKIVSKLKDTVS
Chain of HOXC9 (Homo sapiens, UniProt P31274 178-260, K195R) (P31274 178-260 K195R): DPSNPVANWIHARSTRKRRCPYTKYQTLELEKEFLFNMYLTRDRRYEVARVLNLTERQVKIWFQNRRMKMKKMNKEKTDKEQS
Chain of ALX3 (Homo sapiens, UniProt O95076 139-225, L168Q) (O95076 139-225 L168Q): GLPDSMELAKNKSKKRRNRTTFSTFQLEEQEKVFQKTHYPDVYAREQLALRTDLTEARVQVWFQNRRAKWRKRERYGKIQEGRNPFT
Chain of HOXC9 (Homo sapiens, UniProt P31274 178-260, R193K) (P31274 178-260 R193K): as the sequence (P31274 178-260) above, with R16K counted along it
Chain of NKX3-2 (Homo sapiens, UniProt P78367 192-278, P234S) (P78367 192-278 P234S): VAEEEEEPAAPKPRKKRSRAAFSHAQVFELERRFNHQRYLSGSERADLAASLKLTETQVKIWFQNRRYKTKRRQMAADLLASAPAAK
Chain of HOXD13 (Homo sapiens, UniProt P35453 263-343, T313R) (P35453 263-343 T313R): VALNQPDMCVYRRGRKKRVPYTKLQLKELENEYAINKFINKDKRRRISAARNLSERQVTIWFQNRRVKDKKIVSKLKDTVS
Chain of NKX3-2 (Homo sapiens, UniProt P78367 192-278) (P78367 192-278): as the sequence (P78367 192-278 P234S) above, with S43P counted along it
Chain of HOXC10 (Homo sapiens, UniProt Q9NYD6 254-340) (Q9NYD6 254-340): as the sequence (Q9NYD6 254-340 K271E) above, with E18K counted along it
Chain of PRRX1 (Homo sapiens, UniProt P54821 80-166) (P54821 80-166): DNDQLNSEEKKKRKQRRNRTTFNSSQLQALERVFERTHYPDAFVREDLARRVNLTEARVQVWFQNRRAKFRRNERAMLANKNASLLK
Chain of PRRX1 (Homo sapiens, UniProt P54821 80-166, F113S) (P54821 80-166 F113S): as the sequence (P54821 80-166) above, with F34S counted along it
Chain of ALX3 (Homo sapiens, UniProt O95076 139-225) (O95076 139-225): as the sequence (O95076 139-225 L168Q) above, with Q30L counted along it
Chain of HOXD13 (Homo sapiens, UniProt P35453 263-343, T313A) (P35453 263-343 T313A): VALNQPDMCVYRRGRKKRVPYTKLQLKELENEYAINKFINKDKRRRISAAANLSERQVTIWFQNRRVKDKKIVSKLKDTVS
Chain of ALX3 (Homo sapiens, UniProt O95076 139-225, L168V) (O95076 139-225 L168V): as the sequence (O95076 139-225 L168Q) above, with Q30V counted along it

Q: How did the binding signal (PRRX1 [1]) turn out when CAGAAGCC was run?
A: 9.41 upbm affinity estimate (log intensity, higher = more binding, comparable within an allelic series)

Q: What about the binding signal (PRRX1 [2]) of the same sequence?
A: 9.47 upbm affinity estimate (log intensity, higher = more binding, comparable within an allelic series)

Q: Which results are given for CTATAAAC?
A: binding signal (HOXD13 [3]): 10.9 upbm affinity estimate (log intensity, higher = more binding, comparable within an allelic series); binding signal (HOXD13 [4]): 12.2 upbm affinity estimate (log intensity, higher = more binding, comparable within an allelic series); binding signal (HOXD13 [5]): 12 upbm affinity estimate (log intensity, higher = more binding, comparable within an allelic series)

Q: With AATATAAT as the sequence, how does the binding signal (PAX4) read?
A: 10.7 upbm affinity estimate (log intensity, higher = more binding, comparable within an allelic series)

Q: And the binding signal (ALX3 [6])?
A: 11.4 upbm affinity estimate (log intensity, higher = more binding, comparable within an allelic series)

Q: And the binding signal (ALX3 [7])?
A: 9.35 upbm affinity estimate (log intensity, higher = more binding, comparable within an allelic series)

Q: What about the binding signal (ALX3 [8]) of the same sequence?
A: 9.24 upbm affinity estimate (log intensity, higher = more binding, comparable within an allelic series)

Q: Which results are given for GGCAGACC?
A: binding signal (HOXC10 [9]): 10.1 upbm affinity estimate (log intensity, higher = more binding, comparable within an allelic series); binding signal (HOXC10 [10]): 10.1 upbm affinity estimate (log intensity, higher = more binding, comparable within an allelic series); binding signal (NKX3-2 [11]): 10.4 upbm affinity estimate (log intensity, higher = more binding, comparable within an allelic series); binding signal (NKX3-2 [12]): 10.3 upbm affinity estimate (log intensity, higher = more binding, comparable within an allelic series)

Q: What does the source list for ATTAAATA?
A: binding signal (PRRX1 [1]): 11.1 upbm affinity estimate (log intensity, higher = more binding, comparable within an allelic series); binding signal (HOXC9 [13]): 12.5 upbm affinity estimate (log intensity, higher = more binding, comparable within an allelic series); binding signal (PAX4): 10.8 upbm affinity estimate (log intensity, higher = more binding, comparable within an allelic series)

Q: What does the source list for ACATTAAA?
A: binding signal (HOXC9 [14]): 12.6 upbm affinity estimate (log intensity, higher = more binding, comparable within an allelic series); binding signal (HOXC9 [15]): 12.6 upbm affinity estimate (log intensity, higher = more binding, comparable within an allelic series); binding signal (HOXC9 [13]): 12.6 upbm affinity estimate (log intensity, higher = more binding, comparable within an allelic series); binding signal (HOXC10 [10]): 11.8 upbm affinity estimate (log intensity, higher = more binding, comparable within an allelic series)

Q: ATAAATTA was tested. Which binding signal (PRRX1 [1]) did it give?
A: 11.2 upbm affinity estimate (log intensity, higher = more binding, comparable within an allelic series)

Q: And the binding signal (PAX4)?
A: 10.7 upbm affinity estimate (log intensity, higher = more binding, comparable within an allelic series)

Q: What about the binding signal (ALX3 [6]) of the same sequence?
A: 12.3 upbm affinity estimate (log intensity, higher = more binding, comparable within an allelic series)

Q: What about the binding signal (ALX3 [7]) of the same sequence?
A: 10.2 upbm affinity estimate (log intensity, higher = more binding, comparable within an allelic series)

Q: What about the binding signal (ALX3 [8]) of the same sequence?
A: 9.72 upbm affinity estimate (log intensity, higher = more binding, comparable within an allelic series)

Q: And the binding signal (PRRX1 [2])?
A: 13.3 upbm affinity estimate (log intensity, higher = more binding, comparable within an allelic series)

Q: Which results are given for GAGTCTCC?
A: binding signal (HOXC10 [9]): 10 upbm affinity estimate (log intensity, higher = more binding, comparable within an allelic series); binding signal (HOXC10 [10]): 9.99 upbm affinity estimate (log intensity, higher = more binding, comparable within an allelic series)

Q: ATAAAATA was tested. Which binding signal (HOXC10 [9]) did it give?
A: 12.3 upbm affinity estimate (log intensity, higher = more binding, comparable within an allelic series)

Q: What about the binding signal (HOXD13 [3]) of the same sequence?
A: 10.8 upbm affinity estimate (log intensity, higher = more binding, comparable within an allelic series)

Q: And the binding signal (HOXC9 [13])?
A: 12.5 upbm affinity estimate (log intensity, higher = more binding, comparable within an allelic series)

Q: And the binding signal (HOXD13 [4])?
A: 11.8 upbm affinity estimate (log intensity, higher = more binding, comparable within an allelic series)

Q: What about the binding signal (HOXC10 [10]) of the same sequence?
A: 11.7 upbm affinity estimate (log intensity, higher = more binding, comparable within an allelic series)

Q: And the binding signal (HOXD13 [5])?
A: 11.6 upbm affinity estimate (log intensity, higher = more binding, comparable within an allelic series)

Q: How did the binding signal (HOXC10 [9]) turn out when AATAAAAC was run?
A: 12.3 upbm affinity estimate (log intensity, higher = more binding, comparable within an allelic series)

Q: What about the binding signal (HOXD13 [3]) of the same sequence?
A: 10.9 upbm affinity estimate (log intensity, higher = more binding, comparable within an allelic series)

Q: What about the binding signal (HOXD13 [4]) of the same sequence?
A: 11.9 upbm affinity estimate (log intensity, higher = more binding, comparable within an allelic series)

Q: What about the binding signal (HOXC10 [10]) of the same sequence?
A: 11.7 upbm affinity estimate (log intensity, higher = more binding, comparable within an allelic series)

Q: What about the binding signal (HOXD13 [5]) of the same sequence?
A: 11.6 upbm affinity estimate (log intensity, higher = more binding, comparable within an allelic series)

Q: For ATTAATAC, which binding signal (PAX4) is on record?
A: 10.6 upbm affinity estimate (log intensity, higher = more binding, comparable within an allelic series)

Q: How did the binding signal (PRRX1 [1]) turn out when GCCGGAGC was run?
A: 9.3 upbm affinity estimate (log intensity, higher = more binding, comparable within an allelic series)

Q: And the binding signal (PRRX1 [2])?
A: 9.61 upbm affinity estimate (log intensity, higher = more binding, comparable within an allelic series)

Q: With CGTGAAGC as the sequence, how does the binding signal (HOXC10 [9]) read?
A: 10 upbm affinity estimate (log intensity, higher = more binding, comparable within an allelic series)

Q: What about the binding signal (HOXC10 [10]) of the same sequence?
A: 10 upbm affinity estimate (log intensity, higher = more binding, comparable within an allelic series)

Q: Which binding signal (HOXC9 [14]) does the source give for CCATAAAC here?
A: 12.4 upbm affinity estimate (log intensity, higher = more binding, comparable within an allelic series)

Q: What about the binding signal (HOXC9 [15]) of the same sequence?
A: 12.6 upbm affinity estimate (log intensity, higher = more binding, comparable within an allelic series)

Q: What about the binding signal (HOXD13 [3]) of the same sequence?
A: 10.8 upbm affinity estimate (log intensity, higher = more binding, comparable within an allelic series)

Q: What about the binding signal (HOXC9 [13]) of the same sequence?
A: 12.5 upbm affinity estimate (log intensity, higher = more binding, comparable within an allelic series)

Q: What about the binding signal (HOXD13 [4]) of the same sequence?
A: 12.1 upbm affinity estimate (log intensity, higher = more binding, comparable within an allelic series)

Q: And the binding signal (HOXC10 [10])?
A: 11.3 upbm affinity estimate (log intensity, higher = more binding, comparable within an allelic series)

Q: What about the binding signal (HOXD13 [5]) of the same sequence?
A: 11.8 upbm affinity estimate (log intensity, higher = more binding, comparable within an allelic series)

Q: GCCTTCCC was tested. Which binding signal (HOXC9 [14]) did it give?
A: 9.49 upbm affinity estimate (log intensity, higher = more binding, comparable within an allelic series)

Q: And the binding signal (HOXC9 [15])?
A: 9.55 upbm affinity estimate (log intensity, higher = more binding, comparable within an allelic series)

Q: What about the binding signal (HOXC9 [13]) of the same sequence?
A: 9.63 upbm affinity estimate (log intensity, higher = more binding, comparable within an allelic series)

Q: Which results are given for ACCGGCAG?
A: binding signal (PRRX1 [1]): 9.27 upbm affinity estimate (log intensity, higher = more binding, comparable within an allelic series); binding signal (HOXD13 [3]): 9.44 upbm affinity estimate (log intensity, higher = more binding, comparable within an allelic series); binding signal (HOXD13 [4]): 9.57 upbm affinity estimate (log intensity, higher = more binding, comparable within an allelic series); binding signal (HOXD13 [5]): 9.67 upbm affinity estimate (log intensity, higher = more binding, comparable within an allelic series); binding signal (PRRX1 [2]): 9.41 upbm affinity estimate (log intensity, higher = more binding, comparable within an allelic series)

Q: CCCAGGCC was tested. Which binding signal (HOXC9 [14]) did it give?
A: 9.5 upbm affinity estimate (log intensity, higher = more binding, comparable within an allelic series)

Q: And the binding signal (HOXC9 [15])?
A: 9.64 upbm affinity estimate (log intensity, higher = more binding, comparable within an allelic series)

Q: What about the binding signal (HOXC9 [13]) of the same sequence?
A: 9.51 upbm affinity estimate (log intensity, higher = more binding, comparable within an allelic series)

Q: GCGCGGCA was tested. Which binding signal (ALX3 [6]) did it give?
A: 7.75 upbm affinity estimate (log intensity, higher = more binding, comparable within an allelic series)

Q: What about the binding signal (ALX3 [7]) of the same sequence?
A: 7.66 upbm affinity estimate (log intensity, higher = more binding, comparable within an allelic series)

Q: What about the binding signal (ALX3 [8]) of the same sequence?
A: 7.72 upbm affinity estimate (log intensity, higher = more binding, comparable within an allelic series)

Q: Which results are given for AGCCCCGG?
A: binding signal (NKX3-2 [11]): 10.6 upbm affinity estimate (log intensity, higher = more binding, comparable within an allelic series); binding signal (NKX3-2 [12]): 10.6 upbm affinity estimate (log intensity, higher = more binding, comparable within an allelic series)

Q: With CTGCCGGC as the sequence, how does the binding signal (NKX3-2 [11]) read?
A: 10.4 upbm affinity estimate (log intensity, higher = more binding, comparable within an allelic series)

Q: What about the binding signal (NKX3-2 [12]) of the same sequence?
A: 10.3 upbm affinity estimate (log intensity, higher = more binding, comparable within an allelic series)

Q: Which results are given for ACCGGCCT?
A: binding signal (NKX3-2 [11]): 10.6 upbm affinity estimate (log intensity, higher = more binding, comparable within an allelic series); binding signal (NKX3-2 [12]): 10.5 upbm affinity estimate (log intensity, higher = more binding, comparable within an allelic series)

Q: How did the binding signal (NKX3-2 [11]) turn out when CGCCGGGA was run?
A: 10.5 upbm affinity estimate (log intensity, higher = more binding, comparable within an allelic series)

Q: And the binding signal (NKX3-2 [12])?
A: 10.5 upbm affinity estimate (log intensity, higher = more binding, comparable within an allelic series)

Q: For GCAGCCCC, which binding signal (NKX3-2 [11]) is on record?
A: 10.7 upbm affinity estimate (log intensity, higher = more binding, comparable within an allelic series)

Q: And the binding signal (NKX3-2 [12])?
A: 10.7 upbm affinity estimate (log intensity, higher = more binding, comparable within an allelic series)

Q: Which binding signal (PRRX1 [1]) does the source give for CCCTCGGC here?
A: 9.22 upbm affinity estimate (log intensity, higher = more binding, comparable within an allelic series)

Q: And the binding signal (PRRX1 [2])?
A: 9.48 upbm affinity estimate (log intensity, higher = more binding, comparable within an allelic series)

Q: Which binding signal (PAX4) does the source give for GGGGGCAA here?
A: 9.04 upbm affinity estimate (log intensity, higher = more binding, comparable within an allelic series)

Q: What does the source list for CCCAGCCG?
A: binding signal (HOXC9 [14]): 9.41 upbm affinity estimate (log intensity, higher = more binding, comparable within an allelic series); binding signal (HOXC9 [15]): 9.56 upbm affinity estimate (log intensity, higher = more binding, comparable within an allelic series); binding signal (HOXC9 [13]): 9.38 upbm affinity estimate (log intensity, higher = more binding, comparable within an allelic series)

Q: Which binding signal (PAX4) does the source give for CTCCGCCC here?
A: 9.16 upbm affinity estimate (log intensity, higher = more binding, comparable within an allelic series)
